In all, about 96,000 compounds went through this assay and about 20,000 (21%) were called active. These entries were drawn from the full list. Values without a mark were called inactive.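 The calls were made as follows: active = CYP2C19 inhibition above a set limit at 5 µM in the primary screen (cut at about 50% in these data); inactive = the rest.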
biological target: Cytochrome P450 2C19 (Homo sapiens) (UniProt P33261); assay: blockers of cytochrome P450 2C19 activity – biochemical, luminescence, ADME assay, primary screen (AID 778); conditions: CYP2C19 Supersomes, luciferin-H EGE luminescence, 30 min; at 5 µM; active compounds read high;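 also: plate controls were negative control wells for no effect and 2.5 mM tranylcypromine positive control for full effect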
Sequence (P33261 whole entry, looked up): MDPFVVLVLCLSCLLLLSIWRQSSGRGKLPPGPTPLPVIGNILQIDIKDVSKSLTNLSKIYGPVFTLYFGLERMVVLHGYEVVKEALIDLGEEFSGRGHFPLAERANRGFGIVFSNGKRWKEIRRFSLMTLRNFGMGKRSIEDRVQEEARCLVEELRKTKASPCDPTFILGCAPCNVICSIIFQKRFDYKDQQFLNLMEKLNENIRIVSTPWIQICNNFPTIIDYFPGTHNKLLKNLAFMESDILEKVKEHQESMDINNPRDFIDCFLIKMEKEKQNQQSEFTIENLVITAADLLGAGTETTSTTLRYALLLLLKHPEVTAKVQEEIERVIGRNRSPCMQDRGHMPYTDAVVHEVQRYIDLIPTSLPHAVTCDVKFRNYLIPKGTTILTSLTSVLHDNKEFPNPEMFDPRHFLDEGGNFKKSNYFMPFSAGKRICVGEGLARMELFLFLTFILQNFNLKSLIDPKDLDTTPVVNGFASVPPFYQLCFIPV

Which inhibition does the source give for `O=C(N/N=C/c1ccc(O)cc1)/C(=C/c1ccc([N+](=O)[O-])cc1)NC(=O)c1ccccc1` here?
The inhibition was 7.9%.

Which inhibition does the source give for `Cc1nc(NCc2ccccc2)c(C(N)=O)c2c1COC(C)(C)C2` here?
Its inhibition is 48.5%.

`CCN(CC)C(=O)CSc1nnc(-c2cccc(OC)c2)o1` was tested. Which inhibition did it give?
The inhibition was 26.3%.

Which inhibition does the source give for `Cc1nn(-c2ccccc2)c(C)c1C(=O)OCC(=O)NC(=O)NC1CCCCC1` here?
The inhibition was 28.3%.

With `O=C(c1cnn2ccccc12)N1CCc2ccccc21` as the molecule, how does the inhibition read?
Its inhibition is 25.2%.

Which inhibition does the source give for `CCOc1ccccc1C1NC(=O)NC(C)=C1C(=O)OCc1ccco1` (stereo not given) here?
The inhibition was 16.1%.

Which inhibition does the source give for `Cc1ccc(CNC(=O)c2ccccc2CCc2ccccc2)cc1` here?
The inhibition was 13.9%.

How did the inhibition turn out when `O=C1CCCC(O)=C1C=NCCc1ccccc1` was run?
The inhibition was 12.8%.

With `NS(=O)(=O)c1cccnc1Nc1cccc(Cl)c1` as the molecule, how does the inhibition read?
The inhibition was 40.5%.

For `Nc1c(C(=O)NCc2ccccc2)nnn1Cc1cccc(Cl)c1`, which inhibition is on record?
Its inhibition is 6.4%.

`CC(=O)Nc1nonc1-c1nc2ccccc2n1Cc1ccccn1` was tested. Which inhibition did it give?
The inhibition was -7.6%.

How did the inhibition turn out when `COc1cc(/C=N/Nc2nn3cnnc3c3ccccc23)cc(OC)c1OC` was run?
The inhibition was 18.8%.

Which inhibition does the source give for `COc1ccccc1CNC(=O)C1CCN(S(C)(=O)=O)CC1` here?
The inhibition was 2.2%.

Which inhibition does the source give for `CN(C(=O)CSc1nc(C2CC2)nc2ccccc12)c1nc(-c2ccccc2)cs1` here?
The inhibition was 12.3%.

`Cc1c(NC(=O)c2cc(-c3ccc(Cl)s3)nc3ccccc23)c(=O)n(-c2ccccc2)n1C` was tested. Which inhibition did it give?
The inhibition was 18.3%.

With `Cc1cc(C)cc(OCC(=O)NNC(=O)c2cc3ccccc3oc2=O)c1` as the molecule, how does the inhibition read?
The inhibition was 5.4%.

For `COC(=O)c1ccc(Oc2nc(NC(C)C)nc(SC)n2)cc1`, which inhibition is on record?
The inhibition was 27.5%.

With `Cc1ccc(C2NC(=S)NC3=C2N2CCC3CC2)cc1` (stereo not given) as the molecule, how does the inhibition read?
Its inhibition is -8.9%.

With `O=c1c2ccccc2oc2nc3n(c(=O)c12)CCCS3` as the molecule, how does the inhibition read?
The inhibition was 0.7%.

For `CC(=O)Nc1ccc(NS(=O)(=O)c2cc(C)sc2C)cc1`, which inhibition is on record?
Its inhibition is 93.5% (active).

`CCOc1cccc(/C(O)=C2/C(=O)C(=O)N(CCOC)C2c2ccncc2)c1` (stereo not given) was tested. Which inhibition did it give?
The inhibition was -18.2%.

`CCCNc1ncnc2sc(C)c(C)c12` was tested. Which inhibition did it give?
The inhibition was 29.6%.

Which inhibition does the source give for `c1ccc(CSc2ncnc3c2sc2nc(N4CCOCC4)c4c(c23)CCCC4)cc1` here?
Its inhibition is 4%.

How did the inhibition turn out when `O=C(NC(C(=O)NCCN1CCOCC1)C12CC3CC(CC(C3)C1)C2)C1CCCCC1` (stereo not given) was run?
Its inhibition is -0.8%.

For `CC(C)Cc1oc(C(=O)O)cc1CN`, which inhibition is on record?
Its inhibition is 4.2%.

For `CCOc1cc(N2CCOCC2)c(OCC)cc1NC(=O)COC(=O)[C@H](Cc1c[nH]c2ccccc12)NC(C)=O`, which inhibition is on record?
Its inhibition is -4.2%.

For `COc1ccc(-n2c(SCC(=O)Nc3ccc4c(c3)OCO4)nnc2C(C)N2CCCCC2)cc1` (stereo not given), which inhibition is on record?
The inhibition was 16.9%.

For `COc1ccc(OC)c(Nc2nc(-c3ccc(O)c(O)c3)cs2)c1`, which inhibition is on record?
The inhibition was 27.6%.

`N#Cc1nc(Cc2ccccc2)oc1NCCc1ccccc1` was tested. Which inhibition did it give?
The inhibition was 64.7% (active).

How did the inhibition turn out when `O=c1c2ccccc2nc(CSc2nnnn2-c2ccccc2)n1-c1ccccc1` was run?
Its inhibition is -5.9%.

`CC(O)CN(Cc1ccc(Cl)cc1)CC(C)O` (stereo not given) was tested. Which inhibition did it give?
Its inhibition is -2.3%.

`Cn1nc([N+](=O)[O-])nc1Sc1ccc(C(C)(C)C)cc1` was tested. Which inhibition did it give?
Its inhibition is 97.1% (active).

Which inhibition does the source give for `c1ccc(-c2cn3cccnc3n2)cc1` here?
The inhibition was 1.9%.

How did the inhibition turn out when `CC(C)Nc1ncnc2c1nnn2Cc1ccccc1` was run?
The inhibition was 59.5% (active).

With `O=C(CNS(=O)(=O)c1cccc(C(F)(F)F)c1)Nc1ccccc1F` as the molecule, how does the inhibition read?
Its inhibition is 74.7% (active).

Which inhibition does the source give for `CC(=O)c1sc(NC(=O)c2cccc3ccccc23)nc1C` here?
The inhibition was -21.9%.

With `CCC(C(=O)NCc1ccc(OC)cc1)n1nc(C)n2c(cc3occc32)c1=O` (stereo not given) as the molecule, how does the inhibition read?
Its inhibition is 58.8% (active).

How did the inhibition turn out when `O=C1C2C3C=CC(C4CC34)C2C(=O)N1/N=C/c1ccc(-c2ccccc2[N+](=O)[O-])o1` (stereo not given) was run?
Its inhibition is 72.2% (active).

For `COc1ccc(-c2noc(CSc3ccc(C)cc3)n2)cc1`, which inhibition is on record?
The inhibition was 78.6% (active).

Which inhibition does the source give for `Cc1n[nH]c(=O)n1-c1ccc(Oc2ccccc2)cc1` here?
The inhibition was 18.5%.

How did the inhibition turn out when `Cc1ccc(CNC(=O)CCNS(=O)(=O)c2cccc3nonc23)cc1` was run?
Its inhibition is 15.9%.

With `Cc1cccc(N2CCN(C(c3ccccc3)c3nnnn3CC3CCCO3)CC2)c1C` (stereo not given) as the molecule, how does the inhibition read?
The inhibition was 12.7%.

How did the inhibition turn out when `CCCCn1c(SCC(=O)NCC2CCCO2)nc2ccc(N3CCOCC3)cc2c1=O` (stereo not given) was run?
Its inhibition is 34.3%.

With `Cc1ccc(NS(=O)(=O)c2c(C)[nH]c(=O)[nH]c2=O)cc1C` as the molecule, how does the inhibition read?
Its inhibition is 1.6%.

`CCc1c(O)nc(SCC(=O)N2CCCCC2)n(-c2ccccc2C)c1=O` was tested. Which inhibition did it give?
The inhibition was 0.9%.

For `Cc1cc(-c2ccccc2)nc(N2CCC(C(=O)NC34CC5CC(CC(C5)C3)C4)CC2)n1`, which inhibition is on record?
Its inhibition is 8.2%.

For `COc1ccc(-c2c3c(=O)n(C)c(=O)n(C)c3cn2-c2cccc(OC)c2)cc1`, which inhibition is on record?
Its inhibition is -4%.

With `COC(=O)c1ccc(C2C3=C(Nc4nnnn42)c2ccccc2OC3)cc1` (stereo not given) as the molecule, how does the inhibition read?
Its inhibition is 98.9% (active).

How did the inhibition turn out when `CCC(=O)N(Cc1cc2cc(OC)ccc2[nH]c1=O)c1ccccc1C` was run?
The inhibition was 21.8%.

For `Cc1ccc(C2CC(c3cccc(Br)c3)n3nc(N)nc3N2)cc1` (stereo not given), which inhibition is on record?
Its inhibition is 21.7%.

Which inhibition does the source give for `Nc1nc(SCc2ccccc2Cl)n[nH]1` here?
Its inhibition is 0.1%.

`Nc1nc(SCCOc2ccccc2)n[nH]1` was tested. Which inhibition did it give?
The inhibition was 28.3%.

For `CCn1c(SCc2ccc(C)cc2)nnc1-c1nn(-c2ccccc2)ccc1=O`, which inhibition is on record?
Its inhibition is -0.8%.

For `CCOc1ccccc1/C=c1\sc2nc(-c3ccco3)nn2c1=O`, which inhibition is on record?
The inhibition was 15.4%.

For `CC(=O)Nc1ccc(S(=O)(=O)N2CCN(CCCOc3cc(C)ccc3C)CC2)cc1`, which inhibition is on record?
Its inhibition is 84.1% (active).

Reference: PubChem BioAssay AID778 (Sanford-Burnham Center for Chemical Genomics, 2007)
